# TDP1 cell CPT – growth inhibition of DT40 Tdp1-/-;hTDP1 cells with camptothecin (screen for TDP1 inhibitors) | 420,000 compounds, 12% hits | AID 686979 | chicken DT40 Tdp1-/-;hTDP1 cells + 20 nM CPT, ATP luminescence, 48 h | Potency, µM (doses to about 46.2 µM), most hits filed as inhibitors; further: nearly all actives have a fitted effect of over 55% in size
#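 Chicken DT40 Tdp1-/- cells complemented with human TDP1, 400 cells/well, exposed to compounds plus 20 nM camptothecin for at least 48 h at 37 C; viability read as ATP content by CellTiter-Glo luminescence.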
# ClpP mod – qHTS Assay for Activators of ClpP; ATP-dependent Clp protease proteolytic subunit (Bacillus subtilis (strain 168)), P80244; purified B. subtilis ClpP, FRET peptide cleavage, 20 min; Potency, µM (highest dose often 57.5 µM); 340,000 compounds, 1.9% hits; AID 651965, 2013; active means well fitted falling curve with a large enough effect; inconclusive means small, poorly fitted or top-dose-only effect; inactive means no such curve, though single readings can be large or run the other way; further: the source files actives as falling curves though it sought activators and does not explain the sign; nearly all actives have a fitted effect of over 65% in size
# Target sequence (P80244 whole entry, looked up): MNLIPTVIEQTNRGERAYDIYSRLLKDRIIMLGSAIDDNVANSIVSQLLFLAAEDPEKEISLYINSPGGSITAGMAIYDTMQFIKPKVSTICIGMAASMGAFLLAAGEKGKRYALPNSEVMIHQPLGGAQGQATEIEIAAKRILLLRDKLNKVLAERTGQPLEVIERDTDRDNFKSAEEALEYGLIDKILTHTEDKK
#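 FRET quenching reversal measured ClpP activation: 10 microg/mL B. subtilis ClpP at pH 8 with the FRET-FV decapeptide, read at 430 nm after 320 nm excitation. The 20-min minus 0-min signal was scaled between DMSO/no-enzyme wells and ADEP (5.8 microM final).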
# TDP1 inh – inhibitors of human tyrosyl-DNA phosphodiesterase TDP1. Potency, µM (series often up to 130 µM), usual class: inhibitors. AID 485290. Q9NUW8. recombinant TDP1, AlphaScreen DNA substrate cleavage. 350,000 compounds, 0.28% hits; further: nearly all actives have a fitted effect of over 40% in size
#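 Compounds were preincubated with Tdp1 (1 nM final) for 15 min at room temperature before substrate (15 nM final) started a 5 min reaction; beads (10 ug/ml final) were then added for 10 min before AlphaScreen detection.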
# TDP1 cell noCPT – qHTS for Inhibitors of human tyrosyl-DNA phosphodiesterase 1 (TDP1): qHTS in cells in absence of CPT | DT40 Tdp1-/- hTDP1 cells, no CPT, ATP luminescence, 48 h | Potency, µM (series often up to 46.2 µM), hits mostly inhibitors | 420,000 compounds, 15% hits; further: nearly all actives have a fitted effect of over 55% in size
#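 Chicken DT40 Tdp1-/- cells stably complemented with human TDP1 were seeded at 400 cells/well with DMSO in place of 20 nM camptothecin. After compound pinning, cells grew at least 48 hr at 37 °C; viability read by CellTiter-Glo luminescence.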
# Hits are given with their value; - = inactive; ? = inconclusive; . = not tested or not shown; [ ] = another dose, or the depositor's remark. A selection: hits, their analogues and other compounds. The true share with any hit is near 17%. Unless noted, the call rests on the fitted dose curve; in most records, active means well fitted curve in the direction sought with a large enough effect; inconclusive means small, poorly fitted or top-dose-only effect, or another doubt; inactive means no such curve, though single readings can be large; an effect the other way counts as inactive or inconclusive.
SMILES,TDP1 cell CPT,ClpP mod,TDP1 inh,TDP1 cell noCPT
CC(C)c1ccc(S(=O)(=O)N2CCN(CC(O)CN3CCOCC3)CC2)cc1 (stereo unspecified),-,-,-,-
Cc1nc2ccccc2nc1/C=C/c1ccc(N(C)C)cc1,0.501µM,-,.,0.501µM
CCCn1c(C)nc2c(NCCCN3CCCCC3C)nc(C)nc21 (stereo unspecified),.,.,-,.
CC[C@H]1NC(=O)[C@@H](NC(=O)c2ncccc2O)[C@@H](C)OC(=O)[C@H](c2ccccc2)NC(=O)[C@@H]2CC(=O)CCN2C(=O)[C@H](Cc2ccccc2)N(C)C(=O)[C@@H]2CCCN2C1=O,-,.,.,-
COc1cc(-c2cc(C(=O)OCC(=O)NC3CC3)c3ccccc3n2)cc(OC)c1OC,?,.,-,18.4µM
CSc1ccc(CN2CCN(Cc3ccc([N+](=O)[O-])cc3)CC2)cc1,?,-,-,21µM
COc1ccc(C2C3=C(CCCC3=O)Nc3c(-c4ccccc4)c(C)nn32)cc1 (stereo unspecified),-,?,-,-
CCCNC(=O)CN1C(=O)COc2ccc(S(=O)(=O)N3CC(C)CC(C)C3)cc21 (stereo unspecified),-,.,-,-
O=S(=O)(CS(=O)(=O)c1ccccc1)c1ccccc1,-,.,.,-
N#CC1=C(SCC(N)=O)NC2=C(C(=O)c3ccccc32)C1c1ccc(Cl)cc1 (stereo unspecified),29.1µM,-,-,16.4µM
CC1CCN(C(C)C(=O)Nc2ccccc2-c2ccccc2)CC1 (stereo unspecified),?,-,?,?
CCCCn1c(NCc2cc(Br)ccc2O)nc2ccccc21,15µM,-,-[12.3 µM],15µM
Cc1ccc(NC(=O)C(Cc2ccccc2)NS(=O)(=O)c2ccc3c(c2)oc(=O)n3C)cc1F (stereo unspecified),-,-,-,-
O=C(/C=C/[C@H]1O[C@@H](n2ccc(=O)[nH]c2=O)[C@H](O)[C@@H]1O)NC1CCN(Cc2ccccc2)C1 (stereo partly specified),-,-,.,-
Cc1cc(N2CCC(C)CC2)nc2ccc(N3C(=O)CCC3=O)cc12,-,39.8µM,-,?
COc1cccc(CNC(=O)c2ccc(-c3nc(COc4ccccc4)c(C)o3)cc2)c1,15µM,-,-,9.2µM
CC(=O)Nc1ccc(S(=O)(=O)CCC(=O)O)cc1,-,-,-,-
COc1ccc2c(=O)c3c(=O)n(Cc4ccco4)c(-c4ccco4)nc3oc2c1,20µM,-,45µM,?
COc1ccc(NC(=S)N(CCCN2CCOCC2)Cc2ccccn2)cc1,-,.,-,-
Cc1nn2c(c1-c1ccccc1)NC1=C(C(=O)CCC1)C2c1ccccc1 (stereo unspecified),-,8.91µM,-,-
O=C(Nc1ccccn1)c1cccs1,18µM,-,-,26µM
O=C(Nc1ccc2nc(SCC(=O)N3CCCC3)sc2c1)c1cccc(F)c1,21µM,-,.,15µM
NC(CCc1ccccc1)c1csc(NC(=O)NCC2CCCCC2)n1 (stereo unspecified),15µM,-,.,15µM
CCOc1ccccc1C(=O)Nc1cccc(-c2ccc(N3CCOCC3)nn2)c1,?,-,.,16µM
CCOc1c(/C=C(\C#N)C(N)=O)c2ccccc2n1CC,?,-,-,?
SMILES,TDP1 cell CPT,ClpP mod,TDP1 inh,TDP1 cell noCPT
COc1ccc2cc3cc(C(=O)NCCc4ccc(OC)c(OC)c4)oc3nc2c1,12µM,?,-,18µM
CC(C)(C)OC(=O)NCCCCc1cn(CC(=O)N2CCN(C(=O)OC(C)(C)C)CC2)nn1,?,-,-,?
N#Cc1cccc(CS(=O)(=O)c2nc3ccccc3s2)c1,.,.,-,.
CCOc1ccc(NS(=O)(=O)c2ccc3[nH]c4c(c3c2)CCCC4)cc1,-,-,-,?
COc1ccc(-c2cc3nc4c(c(N5CCC6(CC5)OCCO6)n3n2)CCC4)cc1,13µM,-,-,26µM
C=CCc1cccc2cc(C(=O)Nc3ccc(CC(=O)O)cc3)c(=O)oc12,-,.,50µM,-
CCc1cc2c(=O)c(-c3nc4ccccc4n3C)coc2c(CN2CCCCC2)c1O,?,-,.,?
CC1CCCCN1c1cc2c(cc1F)c(=O)c(S(=O)(=O)c1ccccc1)cn2Cc1ccccc1 (stereo unspecified),8.2µM,16µM,-,8.2µM
O=C(O)C1CC(=O)N(c2ccc3c(c2)OCCO3)C1 (stereo unspecified),13µM,-,-,13µM
CCN1C(=O)[C@@H]2[C@@H](c3ccc(-c4ccc(C(C)=O)cc4)c(OC)c3)N3CCCC[C@@]3(C(=O)OC)[C@@H]2C1=O,?,-,-,15µM
COc1cccc(N(CC(=O)Nc2cccc(C(C)=O)c2)S(C)(=O)=O)c1,-,-,-,-

# Compound activity: PubChem, National Center for Advancing Translational Sciences (NCATS)
